The source of these data is PubChem BioAssay.

The source made the active and inactive calls. Unless noted, no rule for the calls is given here.

Assay [1] can be described thus: compounds binding Alexa647 anti-His antibody – biochemical, small-molecule microarray, 635 nm fluorescence, artefact control for SMM control protein annotation, primary screen (AID 1128).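 Also: score merges feature fluorescence with signal-to-noise for each printed compound spot.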 To be noted: higher = more signal.
In assay [2] the test system is Human papillomavirus type 1a E7 protein (residues 1-88). Kind of assay: HPV1a E7 small-molecule binders, primary screen, biochemical, small-molecule microarray, residues 1-88, 635 nm (AID 1129). To be noted: small-molecule microarray binding, fluorescence 635 nm; higher = more signal.
The target in assay [3] is Focal adhesion kinase 1 (Homo sapiens) (UniProt Q05397). Kind of assay: PTK2 protein binding on printed compound slides – biochemical, small-molecule microarray, 635/667 nm fluorescence, BSA, DTT, primary screen (AID 1130).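 Also: composite of spot emission at 667 nm and signal to noise over triplicate slides.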 To be noted: 635 nm fluorescence, higher = more signal.
Chain of Focal adhesion kinase 1 (Homo sapiens) (Q05397 whole entry, looked up): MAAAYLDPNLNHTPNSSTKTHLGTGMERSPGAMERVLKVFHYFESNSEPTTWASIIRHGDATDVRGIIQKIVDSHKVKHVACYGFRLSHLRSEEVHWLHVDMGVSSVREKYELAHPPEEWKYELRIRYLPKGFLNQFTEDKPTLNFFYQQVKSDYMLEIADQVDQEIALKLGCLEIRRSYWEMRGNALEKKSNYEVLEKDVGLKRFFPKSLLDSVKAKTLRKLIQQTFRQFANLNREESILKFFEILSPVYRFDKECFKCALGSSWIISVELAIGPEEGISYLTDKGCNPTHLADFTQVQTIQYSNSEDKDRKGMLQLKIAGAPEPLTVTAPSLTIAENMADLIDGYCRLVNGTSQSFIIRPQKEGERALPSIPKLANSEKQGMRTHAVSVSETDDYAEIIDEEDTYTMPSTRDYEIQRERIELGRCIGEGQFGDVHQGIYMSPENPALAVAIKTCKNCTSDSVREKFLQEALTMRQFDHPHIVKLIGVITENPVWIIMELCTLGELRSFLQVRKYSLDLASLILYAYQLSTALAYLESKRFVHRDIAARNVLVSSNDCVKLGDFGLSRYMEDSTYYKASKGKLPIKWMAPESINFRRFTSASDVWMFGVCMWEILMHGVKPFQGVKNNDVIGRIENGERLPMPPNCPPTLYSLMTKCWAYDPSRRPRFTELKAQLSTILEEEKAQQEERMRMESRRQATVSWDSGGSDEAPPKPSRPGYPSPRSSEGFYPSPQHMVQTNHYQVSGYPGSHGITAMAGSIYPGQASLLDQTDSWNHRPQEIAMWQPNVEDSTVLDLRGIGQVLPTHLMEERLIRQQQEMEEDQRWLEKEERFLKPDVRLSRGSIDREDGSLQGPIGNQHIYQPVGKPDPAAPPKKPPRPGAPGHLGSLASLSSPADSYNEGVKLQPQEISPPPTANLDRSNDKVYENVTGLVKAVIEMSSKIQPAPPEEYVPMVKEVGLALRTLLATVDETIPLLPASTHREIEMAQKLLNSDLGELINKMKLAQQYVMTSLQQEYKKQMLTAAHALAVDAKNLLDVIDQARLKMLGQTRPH
Assay [4] deals with Fibrinogen (Alexa647-labelled). Kind of assay: Alexa647-fibrinogen binding to printed small molecules – biochemical, small-molecule microarray, 635/667 nm fluorescence, artefact control for SMM control-protein annotation, profiling panel (AID 1131).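 Also: z-score merges 667 nm fluorescence with per-spot signal-to-noise over triplicate slides.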 The conditions noted are these: fibrinogen-A647 binding fluorescence, higher = more signal.
The target in assay [5] is Follistatin (Homo sapiens) (UniProt P19883). The experiment in a line: FST protein binding to printed compounds – biochemical, small-molecule microarray, 635/667 nm fluorescence, primary screen (AID 1132). The conditions noted are these: 635 nm fluorescence, higher = more signal.
Chain of Follistatin (Homo sapiens) (P19883 whole entry, looked up): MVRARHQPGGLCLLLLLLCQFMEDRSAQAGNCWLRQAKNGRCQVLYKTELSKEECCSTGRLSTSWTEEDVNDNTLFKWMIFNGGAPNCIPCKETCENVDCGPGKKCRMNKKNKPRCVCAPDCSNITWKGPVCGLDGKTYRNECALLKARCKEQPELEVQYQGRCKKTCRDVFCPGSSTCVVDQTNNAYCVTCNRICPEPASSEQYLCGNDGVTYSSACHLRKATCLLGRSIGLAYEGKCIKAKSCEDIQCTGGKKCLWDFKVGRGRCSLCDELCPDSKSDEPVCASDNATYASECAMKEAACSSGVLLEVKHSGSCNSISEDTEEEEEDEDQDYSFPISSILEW
In assay [6] the target is Fibroblast growth factor 2 (Homo sapiens) (UniProt P09038). The experiment in a line: basic fibroblast growth factor binding to printed compounds – biochemical, small-molecule microarray, 635/667 nm fluorescence, primary screen (AID 1133). To be noted: FGF2, fluorescence 635/667, higher = more signal.
Chain of Fibroblast growth factor 2 (Homo sapiens) (P09038 whole entry, looked up): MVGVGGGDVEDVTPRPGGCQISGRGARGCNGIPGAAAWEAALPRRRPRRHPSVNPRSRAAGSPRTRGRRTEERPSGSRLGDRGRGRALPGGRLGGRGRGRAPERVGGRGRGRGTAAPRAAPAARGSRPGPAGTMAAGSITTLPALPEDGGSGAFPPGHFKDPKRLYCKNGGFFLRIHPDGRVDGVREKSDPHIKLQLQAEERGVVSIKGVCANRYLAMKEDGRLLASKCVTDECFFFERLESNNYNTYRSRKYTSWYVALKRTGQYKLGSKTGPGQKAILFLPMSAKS
Assay [7] in a line: JC-1 mitochondrial potential readout, lung cancer cells – cell-based, A549, JC-1 fluorescence, basal, 24 h, 100 nL, profiling panel (AID 1138).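 Also: A549 lung adenocarcinoma cells under basal conditions with no added stimulus; test concentration not given here.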 To be noted: higher = more signal.
Another assay relates to Lefty1. Kind of assay: Lefty1 protein binding to printed compounds – biochemical, small-molecule microarray, 635/667 nm fluorescence, primary screen (AID 1139). The conditions noted are these: fluorescence 635/667, higher = more signal.
The subject of assay [8] is wheat germ agglutinin (Triticum aestivum), Alexa647-labelled. Kind of assay: Alexa647-WGA lectin binding to printed small molecules – biochemical, small-molecule microarray, 635/667 nm fluorescence, artefact control for SMM control-protein annotation, profiling panel (AID 1140).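 Also: score merges 667 nm feature emission with signal to noise over triplicate slides.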 The conditions noted are these: WGA-A647 binding, 635 nm fluorescence, higher = more signal.
Assay [9] has as its target Luciferin 4-monooxygenase (Photinus pyralis) (UniProt P08659). Kind of assay: inhibition of purified Photinus pyralis luciferase – biochemical, luminescence, purified enzyme, 2006 set, primary screen (AID 1141).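 Also: cell-free assay with purified firefly luciferase at 100 ng per well in PBS; test concentration not given here.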 To be noted: purified firefly luciferase, SteadyGlo luminescence, 30 min; higher = more signal, called active from +8 up or from −8 down.
Assay [10] relates to Wnt5a (protein binding on small-molecule microarray). The experiment in a line: small molecules binding Wnt5a protein – biophysical, small-molecule microarray, 635/667 nm fluorescence, primary screen (AID 1142).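 Also: fluorescence read at 667 nm with signal to noise per printed feature.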 The conditions noted are these: 635 nm fluorescence, higher = more signal.
Assay [11] in a line: ATP-based viability of Huh7 replicon cells – cell-based, CellTiter-Glo luminescence, basal, 48 h, cytotoxicity control for HCV replication inhibitor project, primary screen (AID 1143).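 Also: Huh7 hepatoma cells carrying a hepatitis C replication reporter with no stimulus; test concentration not given here.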 To be noted: higher = more signal, called active from +8 up or from −8 down. On the technique in general: A replicon is a self-replicating genome or part of one, used to study replication in cells.

Assay [12] in a line: Pseudomonas biofilm growth suppression – PAO1 strain, BacTiter-Glo luminescence, LB-PBS, primary screen (AID 1144). The conditions noted are these: P. aeruginosa PAO1 biofilm, 12 h, higher = more signal.
A short description of assay [13]: basal CRE-LacZ reporter activity in PC12 – cell-based, unstimulated, primary screen (AID 1145). To be noted: no forskolin, luminescence, 4.5 h, higher = more signal, called active from +8 up or from −8 down.
Assay [14] can be described thus: forskolin-driven CRE-LacZ activity in PC12 – cell-based, CRE-LacZ reporter, forskolin-stimulated, primary screen (AID 1146).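 Also: PC12 cells with 6xCRE LacZ reporter stimulated by forskolin 10 µM; beta-galactosidase reporter signal reflecting CREB driven transcription.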 To be noted: luminescence, 4.5 h, higher = more signal, called active from +8 up or from −8 down.
Assay [15] concerns the target Streptavidin (Streptomyces avidinii) (UniProt P22629). The experiment in a line: compounds binding control protein streptavidin – biophysical, small-molecule microarray, 635/667 nm fluorescence, artefact control for SMM compound annotation, primary screen (AID 1147).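 Also: signal reflects streptavidin binding to arrayed compounds as a control protein.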 The conditions noted are these: higher = more signal.
Assay [16] is described as follows: probe aInhba binding on compound microarray – biochemical, small-molecule microarray, 635/667 nm fluorescence, primary screen (AID 1148).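 Also: score merges 667nm spot fluorescence with signal-to-noise for antibody binding to printed compounds.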 The conditions noted are these: higher = more signal.
The target of assay [17] is Torsin-1A (Homo sapiens) (UniProt O14656). Kind of assay: TOR1A wild-type binding on microarray – cell lysate, small-molecule microarray, lysate, 635/667 nm, primary screen (AID 1149). The conditions noted are these: COS7 hTOR1A-WT lysate, 635 nm fluorescence, higher = more signal.
Chain of Torsin-1A (Homo sapiens) (O14656 whole entry, looked up): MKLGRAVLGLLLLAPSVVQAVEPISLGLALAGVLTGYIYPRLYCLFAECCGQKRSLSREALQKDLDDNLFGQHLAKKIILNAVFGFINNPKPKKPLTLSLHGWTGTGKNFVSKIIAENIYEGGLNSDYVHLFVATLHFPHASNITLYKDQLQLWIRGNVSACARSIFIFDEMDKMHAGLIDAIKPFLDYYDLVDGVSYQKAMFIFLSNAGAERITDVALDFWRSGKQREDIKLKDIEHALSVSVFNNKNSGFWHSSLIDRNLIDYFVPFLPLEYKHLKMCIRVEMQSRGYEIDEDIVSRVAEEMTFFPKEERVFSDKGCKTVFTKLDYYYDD
Assay [18] has the same target. Kind of assay: torsin A mutant lysate binding on microarrays – cell lysate, small-molecule microarray, COS7 lysate, 635/667 nm fluorescence, primary screen (AID 1150).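 Also: score pools 667 nm emission and signal to noise measuring lysate protein binding.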 To be noted: COS7 hTOR1A mutant lysate, 635 nm fluorescence, higher = more signal.
Assay [19] has as its system Sonic hedgehog protein (Shh). Kind of assay: Sonic hedgehog microarray binding compounds – biochemical, small-molecule microarray, 635/667 nm fluorescence, primary screen (AID 1151).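 Also: Shh protein binding to compounds spotted on small-molecule microarray slides; score combines spot fluorescence intensity with signal-to-noise across triplicate slides.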 To be noted: 635 nm fluorescence, higher = more signal.

Chain of Streptavidin (Streptomyces avidinii) (P22629 whole entry, looked up): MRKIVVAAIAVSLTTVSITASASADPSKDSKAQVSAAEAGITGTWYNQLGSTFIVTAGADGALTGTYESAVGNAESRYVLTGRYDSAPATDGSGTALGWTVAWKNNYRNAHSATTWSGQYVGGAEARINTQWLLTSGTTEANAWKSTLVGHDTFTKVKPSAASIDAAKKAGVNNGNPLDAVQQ
Chain of Luciferin 4-monooxygenase (Photinus pyralis) (P08659 whole entry, looked up): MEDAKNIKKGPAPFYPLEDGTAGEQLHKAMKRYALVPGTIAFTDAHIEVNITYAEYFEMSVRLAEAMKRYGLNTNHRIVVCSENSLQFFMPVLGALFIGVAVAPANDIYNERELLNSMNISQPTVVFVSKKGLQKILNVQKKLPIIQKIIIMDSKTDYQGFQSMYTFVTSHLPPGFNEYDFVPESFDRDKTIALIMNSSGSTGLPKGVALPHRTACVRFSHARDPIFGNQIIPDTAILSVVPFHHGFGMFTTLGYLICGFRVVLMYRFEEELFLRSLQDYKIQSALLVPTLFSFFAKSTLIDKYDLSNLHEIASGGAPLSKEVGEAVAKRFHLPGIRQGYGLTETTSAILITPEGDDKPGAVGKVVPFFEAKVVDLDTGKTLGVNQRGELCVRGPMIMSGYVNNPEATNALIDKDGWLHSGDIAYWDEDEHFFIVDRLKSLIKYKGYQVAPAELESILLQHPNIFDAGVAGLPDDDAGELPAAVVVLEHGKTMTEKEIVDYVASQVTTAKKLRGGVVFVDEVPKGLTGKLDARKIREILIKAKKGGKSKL

Take `COc1ccc([Si](C)(C)[C@H]2[C@H](CCO)O[C@@]3(C(=O)N(Cc4cccc(N5C(=O)COc6ccccc65)c4)c4ccccc43)[C@@H]2C)cc1`: the composite z-score in assay [1] was 0.354; in assay [2], -0.0131; in assay [3] it was -0.0804; in assay [4] it was 0.0563; in assay [5], 0.196; in [6], -0.032. Also, the composite z-score in the assay with Lefty1 was -0.236; in assay [8], 0.715; in [10], -0.285; in assay [15], 0.174; in assay [16], -0.128; with Torsin-1A (Homo sapiens) [17], -0.451. In addition, the composite z-score in the assay with Torsin-1A (Homo sapiens) [18] is -0.298; in [19], 0.419. Further, the z-score in assay [7] was 1.17; in [9], -1.17 (inactive); in [11], -6.25 (inactive); in assay [12], -1.83 (inactive); in assay [13], 2.41 (inactive); in [14] it was -1.52 (inactive).

With `O=C1O[C@@H](c2ccccc2)[C@@H](c2ccccc2)N2[C@@H](c3ccccc3OCCO)[C@]3(C(=O)Nc4ccc(C#CCCO)cc43)[C@@H](C(=O)N3CCCCCCC3)[C@H]12`, the composite z-score turned out to be 3.38 in assay [1]; 1.3 in assay [2]; 4.83 in [3]; 0.958 in [4]; 1.55 in assay [5]; 1.14 in [6]. Moreover, the composite z-score came to 1.87 in the assay with Lefty1; 1.74 in [8]; 2.37 in assay [10]; 4.08 in assay [15]; 2.42 in assay [16]; 3.06 with Torsin-1A (Homo sapiens) [17]. The composite z-score with Torsin-1A (Homo sapiens) [18] was 2.96; in assay [19], 1.78. Besides, the z-score in [7] was 0.163; in assay [9] it was 0.205 (inactive); in assay [11], -3.74 (inactive); in assay [12], -0.163 (inactive); in assay [13], 0.245 (inactive); in assay [14] it was 0.337 (inactive).

With `COC(=O)c1c(CC[C@@H](CO)NC(=O)N2CCC[C@H]2Cn2cc(Cc3ccccc3)nn2)oc(C(C)=O)c1C(=O)OC`, the composite z-score in assay [1] was -0.0636; in assay [2], 0.485; in [3] it was 0.397; in assay [4], -0.522; in assay [5], 0.613; in [6] it was 0.147. In addition, the composite z-score is 0.824 in the assay with Lefty1; 0.541 in assay [8]; -0.0725 in [10]; -0.114 in assay [15]; -0.0736 in assay [16]; -0.0521 in the assay with Torsin-1A (Homo sapiens) [17]. Further, the figures for the composite z-score (with Torsin-1A (Homo sapiens) [18]; in [19]) were 0.398 and 1.84, respectively. In addition, the z-score was -0.58 in assay [7]; 1.15 (inactive) in assay [9]; -0.393 (inactive) in [11]; 0.726 (inactive) in assay [12]; -0.244 (inactive) in assay [13]; -0.152 (inactive) in assay [14].

On to `COc1cc(OC)c(C(O)C2C=CC3C(=O)N(c4ccccc4)C(=O)C3N2Nc2ccccc2)cc1Br` (stereo not given), for which the composite z-score is 1.95 in assay [1]; 1.18 in assay [2]; 0.531 in [3]; 0.454 in assay [4]; 0.461 in assay [5]; -0.179 in [6]. The composite z-score was 0.387 in the assay with Lefty1; 0.126 in [8]; -0.0276 in assay [10]; 1.24 in [15]; 0.0155 in assay [16]; -0.162 in the assay with Torsin-1A (Homo sapiens) [17]. Further, the results for the composite z-score (in the assay with Torsin-1A (Homo sapiens) [18]; in assay [19]) were 0.282 and -0.381, respectively. The z-score in assay [7] was -0.267; in [9], -0.229 (inactive); in assay [11], -1.12 (inactive); in assay [12] it was -0.415 (inactive); in assay [13], 0.0501 (inactive); in assay [14], -0.434 (inactive).

On to `C=CC[C@]1(C(=O)NCCN2CCOCC2)N=C(c2ccc(OCCCO)cc2)O[C@H]1c1ccccc1CN=[N+]=[N-]`, for which the composite z-score was 0.625 in assay [1]; 1.18 in assay [2]; -0.319 in [3]; 0.636 in assay [4]; 1.46 in assay [5]; 1.68 in [6]. The composite z-score in the assay on Lefty1 is 0.0118; in [8], 1.03; in assay [10] it was 1.08; in assay [15], -0.422; in assay [16], -0.374; in the assay with Torsin-1A (Homo sapiens) [17], 1.39. Also, the composite z-score in the assay with Torsin-1A (Homo sapiens) [18] stood at 1.11; in assay [19] it was 0.284. Also, the z-score in [7] was 2.52; in [9], -1.37 (inactive); in [11] it was -0.933 (inactive); in [12], 0.81 (inactive); in assay [13], 2.01 (inactive); in [14], -0.784 (inactive).
